This is part of a sample that, as a whole, favours compounds with a hit. Of some 83,000 tested, about 20% had one in any assay.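 Cell lines were cultured in 96-well plates, exposed to a single compound concentration, and assessed for percent growth 48 hours later.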 A number with no mark means an inactive call. Active and inactive are the calls of the source. How the source made its calls: active means growth percent below 10; inactive means the rest.

This assay has as its system MDA-MB-468 breast. Kind of assay: NCI-60 one-dose screen, 48 h (100 = growth as untreated, 0 = no growth, -100 = all killed). The settings on record: 10 µM unless noted.
Consider `NC(=O)c1c(NC(=O)/C=C/c2cccs2)sc2c1CCC(=O)C2`, for which the growth was 37.2%.

As to `CCCC[N+](CCCC)=c1ccc2nc3c(C)cc(N(CC)CC)cc3sc-2c1`, the growth is -45.9% (active).

In the case of `Nc1ccc2cc(S(=O)(=O)O)cc(O)c2c1N=Nc1ccc(F)cc1`, the growth is 118%.

In the case of `CCNc1nc(S(=O)(=O)CC)nc2ccccc12`, the growth was 76.4%.
